# Results: PubChem BioAssay (EPA / NIEHS)
# Values joined by “and” are separate entries in the source; they are usually repeats but may differ in a detail not shown here. Identical values can stand only once. Records with an inconclusive call do not appear. Active and inactive are the calls of the source. Rule for the calls: active = hit-call score of the fitted dose curve at least 0.9, where 1 is the maximum; inconclusive = response in the unintended direction; inactive = score below 0.9.
# Tests used:
# [1] = molecular target: Cellular tumor antigen p53 (Homo sapiens) (UniProt P04637); assay: TOX21_p53_BLA_p2_ratio: Tox21 HCT-116 p53 Agonism Beta-lactamase Assay, Ratio, Phase 2 (AID 2283592)
# Chain of Cellular tumor antigen p53 (Homo sapiens) (P04637 whole entry, looked up): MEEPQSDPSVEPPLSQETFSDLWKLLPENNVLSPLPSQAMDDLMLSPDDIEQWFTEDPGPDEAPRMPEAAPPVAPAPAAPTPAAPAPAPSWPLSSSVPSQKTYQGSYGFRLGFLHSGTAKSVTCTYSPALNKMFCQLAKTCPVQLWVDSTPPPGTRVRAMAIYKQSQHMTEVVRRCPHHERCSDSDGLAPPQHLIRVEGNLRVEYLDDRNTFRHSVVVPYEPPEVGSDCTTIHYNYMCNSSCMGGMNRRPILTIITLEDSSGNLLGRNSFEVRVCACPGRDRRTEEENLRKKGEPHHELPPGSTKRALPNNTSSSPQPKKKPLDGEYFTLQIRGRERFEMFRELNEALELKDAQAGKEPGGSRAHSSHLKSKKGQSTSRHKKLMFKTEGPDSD
# Method in brief: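 Plated HCT116 p53-bla cells (4000/well) received compound after 5 h, then 16 h at 37C/5% CO2. CCF4-AM added, 2 h RT. Ratio of 460 to 530 nm emission taken as the p53 reporter signal.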
# [2] = molecular target: Cellular tumor antigen p53 (Homo sapiens) (UniProt P04637); assay: TOX21_p53_BLA_p3_ratio: Tox21 HCT-116 p53 Agonism Beta-lactamase Assay, Ratio, Phase 3 (AID 2283596)
# Method in brief: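 Cells were seeded at 4000/well, rested 5 h at 37C, then dosed with DMSO compound solutions (217-fold dilution) for 16 h. CCF4-AM substrate was loaded for 2 h at room temperature, and the 460/530 nm emission ratio was fitted for gain of signal versus DMSO.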
# [3] = molecular target: Cellular tumor antigen p53 (Homo sapiens) (UniProt P04637); assay: TOX21_p53_BLA_p5_ratio: Tox21 HCT-116 p53 Agonism Beta-lactamase Assay, Ratio, Phase 5 (AID 2283599)
# Method in brief: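 HCT-116 cells carrying a p53-inducible beta-lactamase reporter were seeded at 4000 cells/well and dosed after 5 h with compound in DMSO (217-fold dilution). After 16 h at 37C, CCF4-AM substrate was added for 2 h, and the 460/530 nm emission ratio was scored as gain-of-signal versus DMSO.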
# [4] = molecular target: Cellular tumor antigen p53 (Homo sapiens) (UniProt P04637); assay: TOX21_p53_BLA_p4_ratio: Tox21 HCT-116 p53 Agonism Beta-lactamase Assay, Ratio, Phase 4 (AID 2283601)
# Method in brief: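 HCT116 cells carrying an inducible beta-lactamase reporter were plated at 4000 cells/well, rested 5 h, then exposed to compounds in DMSO (217-fold dilution) for 16 h at 37C. CCF4-AM substrate was loaded 2 h at room temperature; 460/530 nm emission ratio scored gain-of-signal versus DMSO.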
# [5] = molecular target: Thyroid hormone receptor alpha (Rattus norvegicus) + Thyroid hormone receptor beta (Rattus norvegicus) (UniProt P18113+P63059); assay: TOX21_TR_LUC_GH3_Antagonist_Followup: Tox21 GH3 Thyroid Hormone Receptor Antagonism Luciferase Follow-Up Assay (AID 2283942)
# Method in brief: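 In a GH3 luciferase reporter line, test chemicals spanning 92 uM to 5nM final are co-incubated 24 h with 1.0 nM T3. Activity is expressed as relative luminescence units and analysed relative to DMSO.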
# THRA (gene 7067) = THRA (gene 7067) (UniProt P10827); assay: TOX21_TRA_COA_Antagonist_Followup_ratio: Tox21 Thyroid Hormone Receptor alpha Antagonism through Coactivator Recruitment Follow-Up Assay, Ratio (AID 2283953)
# Chain of THRA (gene 7067) (P10827 whole entry, looked up, the tested form may be a part): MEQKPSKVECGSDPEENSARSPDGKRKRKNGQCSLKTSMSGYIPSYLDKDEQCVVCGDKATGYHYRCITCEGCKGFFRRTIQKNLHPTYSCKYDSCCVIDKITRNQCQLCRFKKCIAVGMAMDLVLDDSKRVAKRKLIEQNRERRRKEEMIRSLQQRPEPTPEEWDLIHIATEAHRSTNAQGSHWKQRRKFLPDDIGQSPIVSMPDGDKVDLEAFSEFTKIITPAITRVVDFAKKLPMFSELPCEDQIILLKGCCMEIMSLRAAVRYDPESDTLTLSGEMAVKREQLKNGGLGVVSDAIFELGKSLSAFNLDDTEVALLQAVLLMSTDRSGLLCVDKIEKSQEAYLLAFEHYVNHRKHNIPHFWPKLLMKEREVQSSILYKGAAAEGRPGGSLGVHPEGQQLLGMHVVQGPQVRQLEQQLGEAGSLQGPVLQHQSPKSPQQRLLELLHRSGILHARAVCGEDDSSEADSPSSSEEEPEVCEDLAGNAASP
# Method in brief: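 GST-TRα LBD 2.5 nM, BSA 0.10%, + cpd; then FITC-SRC-2 peptide 200 nM + Tb-anti-GST Ab 2 nM. TR-FRET ratio 520/495 nm. Norm: DMSO = 0%, T3 = 100%.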
# THRB (gene 7068) = THRB (gene 7068) (UniProt P10828); assay: TOX21_TRB_BLA_Antagonist_Followup_ratio: Tox21 Thyroid Hormone Receptor beta Antagonism Beta-lactamase (BLA) Follow-Up Assay, Ratio (AID 2283958)
# Chain of THRB (gene 7068) (P10828 whole entry, looked up): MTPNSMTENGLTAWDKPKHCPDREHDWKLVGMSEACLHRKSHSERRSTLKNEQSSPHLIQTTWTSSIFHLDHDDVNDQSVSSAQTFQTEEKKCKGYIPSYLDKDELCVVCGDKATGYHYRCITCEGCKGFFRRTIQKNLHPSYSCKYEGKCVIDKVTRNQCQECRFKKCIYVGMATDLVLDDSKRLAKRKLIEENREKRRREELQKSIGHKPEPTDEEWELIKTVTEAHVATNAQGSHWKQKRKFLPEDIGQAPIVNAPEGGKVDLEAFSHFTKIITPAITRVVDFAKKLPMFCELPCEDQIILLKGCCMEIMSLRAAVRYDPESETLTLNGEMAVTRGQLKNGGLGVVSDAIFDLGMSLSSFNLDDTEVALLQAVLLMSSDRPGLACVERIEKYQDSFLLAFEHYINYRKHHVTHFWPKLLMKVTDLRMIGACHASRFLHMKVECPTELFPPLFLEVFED
# Method in brief: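 Beta-lactamase reporter ratio (460/530 nm, CCF4-AM substrate, 2 h room temperature) was read in TRb-bla HEK293T cells after 18 h compound treatment (11 concentrations, triplicate) at 37C in 2% charcoal-stripped FBS medium. Loss of signal fitted against DMSO.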
# [6] = TOX21_TRB_BLA_Antagonist_Followup_viability: Viability Assessment in the Tox21 Thyroid Hormone Receptor beta Antagonism Beta-lactamase (BLA) Follow-Up Assay (AID 2283961)
# Method in brief: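 TRβ-bla HEK293T (human TRβ LBD fused to GAL4 DBD), 3,000 cells/well, 2% charcoal-stripped FBS, phenol red-free medium; 18 h compound exposure, 37C; CellTiter-Glo 30 min RT; luminescence, loss-of-signal readout.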
# [7] = TOX21_p53_BLA_p4_viability: Viability Assessment in the Tox21 HCT-116 p53 Agonism Beta-lactamase Assay, Phase 4 (AID 2283597);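 note: hits lower the luminescence signal meaning cytotoxicity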
# Method in brief: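 Readout: ATP luminescence (CellTiter-Glo), measured 30 min after reagent addition at RT. The reagent followed a 2 h CCF4-AM incubation, and the cells had been exposed to compound for 16 h at 37C.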
# [8] = TOX21_p53_BLA_p5_viability: Viability Assessment in the Tox21 HCT-116 p53 Agonism Beta-lactamase Assay, Phase 5 (AID 2283600)
# Method in brief: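 Workflow: seed 4000 cells per well, wait 5 h, add compounds (DMSO, 217-fold dilution), incubate 16 h, load CCF4-AM 2 h, add CellTiter-Glo, read luminescence after 30 min.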
smiles,measurement,setting,value
Cc1ncc(CNC(=O)N(CCCl)N=O)c(N)n1,outcome,[1],inactive
same,outcome,[2],inactive
same,outcome,[3],inactive
same,outcome,[4],inactive
CC(NC(C)(C)C)C(=O)c1cccc(Cl)c1 (stereo not given),outcome,[1],inactive
same,outcome,[2],inactive
same,outcome,[3],inactive
same,outcome,[4],inactive
Cc1c(N)nc([C@H](CC(N)=O)NC[C@H](N)C(N)=O)nc1C(=O)N[C@H](C(=O)N[C@H](C)[C@@H](O)[C@H](C)C(=O)N[C@H](C(=O)NCCc1nc(-c2nc(C(=O)NCCC[S+](C)C)cs2)cs1)[C@@H](C)O)[C@@H](O[C@@H]1O[C@@H](CO)[C@@H](O)[C@H](O)[C@@H]1O[C@H]1O[C@H](CO)[C@@H](O)[C@H](OC(N)=O)[C@@H]1O)c1cnc[nH]1,AC50,[1],195 nM (active) and 1.16 µM (active)
same,AC50,[2],98.3 nM (active) and 922 nM (active)
same,AC50,[3],86.5 nM (active) and 808 nM (active)
same,AC50,[4],219 nM (active) and 730 nM (active)
COc1cc([C@@H]2c3cc4c(cc3[C@@H](O)[C@H]3COC(=O)[C@H]23)OCO4)cc(OC)c1O,AC50,[1],35.5 µM (active)
same,outcome,[2],inactive
same,outcome,[3],inactive
same,outcome,[4],inactive
same,outcome,[5],inactive
same,outcome,THRA (gene 7067),inactive
same,AC50,THRB (gene 7068),0.653 µM (active)
same,outcome,[6],inactive
C[N+]1(C)[C@@H]2CC[C@H]1CC(OC(=O)C(CO)c1ccccc1)C2 (stereo not given in full),outcome,[1],inactive
same,outcome,[2],inactive
same,outcome,[3],inactive
same,outcome,[4],inactive
COC1=CC(=O)O[C@@H](/C=C/c2ccccc2)C1,outcome,[1],inactive
same,outcome,[7],inactive
same,outcome,[8],inactive
ClCC(Cl)(Cl)Cl,outcome,[1],inactive
same,outcome,[3],inactive
same,outcome,[8],inactive
CC(Cl)C(C)Cl (stereo not given),outcome,[1],inactive
same,outcome,[7],inactive
same,outcome,[3],inactive
Cl/C=C\Cl,outcome,[1],inactive
same,outcome,[4],inactive
